Records with an inconclusive call do not appear. The source made the active and inactive calls. The call rests on the fitted dose curve; in most records, active means well fitted inhibition curve with a large enough effect; inconclusive means small, poorly fitted or top-dose-only effect, or effect the other way; inactive means flat fitted curve, though single readings scatter.

The target in the assay is ATP-dependent 6-phosphofructokinase (Trypanosoma brucei brucei) (UniProt O15648). The assay can be described thus: qHTS Assay to Find Inhibitors of T. brucei phosphofructokinase: hit validation (AID 492961). As to conditions: T. brucei PFK, ADP-Glo luminescence; series mostly up to 51.4 µM. The method, boiled down: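 Luminescence from ADP-Glo reports ADP generated as T. brucei PFK (1.25 nM) phosphorylates 0.5 mM fructose-6-phosphate using 0.1 mM ATP. Reactions ran 45 min at room temperature, pH 8.0.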
Chain of ATP-dependent 6-phosphofructokinase (Trypanosoma brucei brucei) (O15648 whole entry, looked up): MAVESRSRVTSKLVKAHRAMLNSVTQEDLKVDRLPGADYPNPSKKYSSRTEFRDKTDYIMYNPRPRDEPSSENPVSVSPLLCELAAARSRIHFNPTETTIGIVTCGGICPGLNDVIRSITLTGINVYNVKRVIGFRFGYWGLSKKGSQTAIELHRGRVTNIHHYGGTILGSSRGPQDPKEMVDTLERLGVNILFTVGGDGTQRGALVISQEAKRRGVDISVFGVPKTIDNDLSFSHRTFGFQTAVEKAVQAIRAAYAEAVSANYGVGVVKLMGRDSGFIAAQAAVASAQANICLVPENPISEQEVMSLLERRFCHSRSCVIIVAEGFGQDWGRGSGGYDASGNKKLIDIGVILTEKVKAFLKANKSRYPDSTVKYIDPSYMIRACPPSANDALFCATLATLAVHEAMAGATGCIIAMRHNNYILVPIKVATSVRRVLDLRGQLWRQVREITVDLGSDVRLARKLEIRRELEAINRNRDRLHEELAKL
As to `NCc1ccc(S(N)(=O)=O)cc1`, the compound was called inactive.

In the case of `O=C(Cn1ccnc1[N+](=O)[O-])NCc1ccccc1`, the call was inactive.

Turning to `NNc1nnc(NN)c2ccccc12`, the compound was called inactive.

Regarding `CCCCCC(N)=O`, the result was inactive.

With `NC(N)=NS(=O)(=O)c1ccc(N)cc1`, the compound was classed as inactive.

As to `COC(=O)c1ccc(O)cc1`, the outcome was inactive.

With `COc1cc(C(=O)NCCCCCC(=O)O)cc(OC)c1OC`, the outcome was inactive.

Consider `O=C(O)COC(=O)Cc1ccccc1Nc1c(Cl)cccc1Cl`, for which the call was inactive.

Regarding `C=CCSCC1Nc2cc(Cl)c(S(N)(=O)=O)cc2S(=O)(=O)N1` (centres undefined), the outcome was inactive.

For `C=CCNC(N)=S`, the call was inactive.

As for `Cc1cc(C)c(NC(=O)CN(CC(=O)O)CC(=O)O)c(C)c1Br`, the call was inactive.

Turning to `CC(=O)N[C@@H](Cc1ccc(O)cc1)C(=O)O`, the result was inactive.

Turning to `CCOC(=O)[C@H](CCc1ccccc1)N[C@@H](C)C(=O)N1CCC[C@H]1C(=O)O`, the result was inactive.

Turning to `O=C1CC[C@@H](C(=O)O)N1`, the call was inactive.

On to `NS(=O)(=O)c1cc2c(cc1C(F)(F)F)NCNS2(=O)=O`, for which the call was inactive.

On to `O=C1c2ccccc2C(=O)C1c1ccc(Br)cc1`, for which the call was inactive.

As for `Nc1ccncc1N`, the compound was called inactive.

Take `CC(=O)Nc1ccccc1`: the call was inactive.

On to `CC(CSC(=O)c1ccccc1)C(=O)N1C[C@@H](Sc2ccccc2)C[C@H]1C(=O)O` (some centres undefined), for which the outcome was inactive.

As to `Cc1ccc(S(=O)(=O)NC(=O)NC2CCCCCCC2)cc1`, the compound was classed as inactive.

Regarding `NC(=O)CCCCC1CCSS1` (centres undefined), the call was inactive.

Consider `Cc1cc(OI)c(C(C)C)cc1-c1cc(C(C)C)c(OI)cc1C`, for which the call was inactive.

`CC(C)CCCC(C)CCCC(C)CCCCC(C)CCCC(C)CCCC(C)C` (centres undefined): the outcome was inactive.

Regarding `CC1CCN(CCCC(=O)c2ccc(F)cc2)CC1`, the compound was called inactive.
